# Values joined by “and” are separate entries in the source; they are usually repeats but may differ in a detail not shown here. Identical values can stand only once. Compounds without any hit were thinned out: in the full panel of roughly 83,000, 20% have a hit.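 Single-concentration screen, 48 h exposure, 96-well plates. Endpoint: percent growth. Below 10 = active.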 Active and inactive are the calls of the source.
# Columns and labels:
# Test in all cases: NCI-60 one-dose screen, 48 h (100 = growth as untreated, 0 = no growth, -100 = all killed)
# NCI-H23 lung = test system: NCI-H23 lung
# NCI-H226 lung = test system: NCI-H226 lung
# HOP-62 NSCLC = test system: HOP-62 NSCLC
# NCI-H460 lung = test system: NCI-H460 lung
# HOP-92 NSCLC = test system: HOP-92 NSCLC
# NCI-H522 lung = test system: NCI-H522 lung
# 786-0 renal = test system: 786-0 renal
# DU-145 prostate = test system: DU-145 prostate
# K-562 leukemia = test system: K-562 leukemia
# MALME-3M melanoma = test system: MALME-3M melanoma
# MDA-MB-231 breast = test system: MDA-MB-231 breast
# RXF 393 renal = test system: RXF 393 renal
# SF-268 CNS = test system: SF-268 CNS
# SF-295 CNS = test system: SF-295 CNS
# SF-539 CNS = test system: SF-539 CNS
# UACC-257 melanoma = test system: UACC-257 melanoma
# NCI-H322M lung = test system: NCI-H322M lung
# A549/ATCC NSCLC = test system: A549/ATCC NSCLC
# COLO 205 colon = test system: COLO 205 colon
# M14 melanoma = test system: M14 melanoma
compound,measurement,setting,value
CC1(C)OB(c2ccc(Cn3cc(F)c(=O)[nH]c3=O)cc2)OC1(C)C,growth,NCI-H23 lung; 10 µM,94.9% (inactive)
same,growth,NCI-H23 lung; 50 µM,68.3% (inactive)
same,growth,NCI-H226 lung; 10 µM,96.9% (inactive)
same,growth,NCI-H226 lung; 50 µM,64% (inactive)
same,growth,HOP-62 NSCLC; 10 µM,104% (inactive)
same,growth,HOP-62 NSCLC; 50 µM,63.9% (inactive)
same,growth,NCI-H460 lung; 10 µM,106% (inactive)
same,growth,NCI-H460 lung; 50 µM,34.2% (inactive)
same,growth,HOP-92 NSCLC; 10 µM,98.3% (inactive)
same,growth,HOP-92 NSCLC; 50 µM,33.2% (inactive)
same,growth,NCI-H522 lung; 10 µM,91% (inactive)
same,growth,NCI-H522 lung; 50 µM,10.3% (inactive)
same,growth,786-0 renal; 10 µM,105% (inactive)
same,growth,786-0 renal; 50 µM,81.4% (inactive)
same,growth,DU-145 prostate; 10 µM,113% (inactive)
same,growth,DU-145 prostate; 50 µM,84% (inactive)
same,growth,K-562 leukemia; 10 µM,110% (inactive)
same,growth,K-562 leukemia; 50 µM,29.7% (inactive)
same,growth,MALME-3M melanoma; 10 µM,97.2% (inactive)
same,growth,MALME-3M melanoma; 50 µM,44.7% (inactive)
same,growth,MDA-MB-231 breast; 10 µM,124% (inactive)
same,growth,MDA-MB-231 breast; 50 µM,86.1% (inactive)
same,growth,RXF 393 renal; 10 µM,99.7% (inactive)
same,growth,RXF 393 renal; 50 µM,59.9% (inactive)
same,growth,SF-268 CNS; 10 µM,94.7% (inactive)
same,growth,SF-268 CNS; 50 µM,68.7% (inactive)
same,growth,SF-295 CNS; 10 µM,102% (inactive)
same,growth,SF-295 CNS; 50 µM,85.5% (inactive)
same,growth,SF-539 CNS; 10 µM,101% (inactive)
same,growth,SF-539 CNS; 50 µM,61.4% (inactive)
same,growth,UACC-257 melanoma; 10 µM,103% (inactive)
same,growth,UACC-257 melanoma; 50 µM,67.3% (inactive)
O=C(c1ccc(Cl)cc1)C(NCCO)c1ccc(Cl)cc1 (stereo unspecified),growth,NCI-H23 lung; 10 µM unless noted,90.7% (inactive) and 90.4% (inactive)
same,growth,NCI-H226 lung; 10 µM unless noted,93.2% (inactive) and 106% (inactive)
same,growth,NCI-H322M lung; 10 µM unless noted,86.4% (inactive) and 93.6% (inactive)
same,growth,HOP-62 NSCLC; 10 µM unless noted,87.5% (inactive)
same,growth,NCI-H460 lung; 10 µM unless noted,100% (inactive) and 114% (inactive)
same,growth,HOP-92 NSCLC; 10 µM unless noted,72.9% (inactive) and 89.4% (inactive)
same,growth,NCI-H522 lung; 10 µM unless noted,92.8% (inactive) and 89.3% (inactive)
same,growth,A549/ATCC NSCLC; 10 µM unless noted,96.8% (inactive) and 93.8% (inactive)
same,growth,786-0 renal; 10 µM unless noted,97.8% (inactive) and 93.3% (inactive)
same,growth,COLO 205 colon; 10 µM unless noted,112% (inactive) and 122% (inactive)
same,growth,DU-145 prostate; 10 µM unless noted,108% (inactive) and 109% (inactive)
same,growth,K-562 leukemia; 10 µM unless noted,90.3% (inactive) and 105% (inactive)
same,growth,MALME-3M melanoma; 10 µM unless noted,90.2% (inactive) and 102% (inactive)
same,growth,MDA-MB-231 breast; 10 µM unless noted,96.3% (inactive) and 97.8% (inactive)
same,growth,RXF 393 renal; 10 µM unless noted,94.9% (inactive) and 108% (inactive)
same,growth,SF-268 CNS; 10 µM unless noted,99% (inactive) and 85.8% (inactive)
same,growth,SF-295 CNS; 10 µM unless noted,96.8% (inactive) and 103% (inactive)
same,growth,SF-539 CNS; 10 µM unless noted,114% (inactive) and 103% (inactive)
same,growth,UACC-257 melanoma; 10 µM unless noted,100% (inactive) and 101% (inactive)
O=C(O)c1sccc1O,growth,NCI-H23 lung; 10 µM,80.1% (inactive)
same,growth,NCI-H23 lung; 100 µM,37.2% (inactive)
same,growth,NCI-H226 lung; 10 µM,89.2% (inactive)
same,growth,NCI-H226 lung; 100 µM,74.1% (inactive)
same,growth,NCI-H322M lung; 10 µM,87.5% (inactive)
same,growth,NCI-H322M lung; 100 µM,50.9% (inactive)
same,growth,HOP-62 NSCLC; 10 µM,102% (inactive)
same,growth,HOP-62 NSCLC; 100 µM,34.1% (inactive)
same,growth,NCI-H460 lung; 10 µM,91.2% (inactive)
same,growth,NCI-H460 lung; 100 µM,30.1% (inactive)
same,growth,HOP-92 NSCLC; 10 µM,66.9% (inactive)
same,growth,HOP-92 NSCLC; 100 µM,26.9% (inactive)
same,growth,NCI-H522 lung; 10 µM,64.5% (inactive)
same,growth,NCI-H522 lung; 100 µM,-32.6% (active)
same,growth,A549/ATCC NSCLC; 10 µM,82.5% (inactive)
same,growth,A549/ATCC NSCLC; 100 µM,38.8% (inactive)
same,growth,786-0 renal; 10 µM,99.1% (inactive)
same,growth,786-0 renal; 100 µM,47.6% (inactive)
same,growth,COLO 205 colon; 10 µM,111% (inactive)
same,growth,COLO 205 colon; 100 µM,84.6% (inactive)
same,growth,DU-145 prostate; 10 µM,83.1% (inactive)
same,growth,DU-145 prostate; 100 µM,40.3% (inactive)
same,growth,K-562 leukemia; 10 µM,60.5% (inactive)
same,growth,K-562 leukemia; 100 µM,5.69% (active)
same,growth,MALME-3M melanoma; 10 µM,103% (inactive)
same,growth,MALME-3M melanoma; 100 µM,78.8% (inactive)
same,growth,MDA-MB-231 breast; 10 µM,40.8% (inactive)
same,growth,MDA-MB-231 breast; 100 µM,27.7% (inactive)
same,growth,RXF 393 renal; 10 µM,84.6% (inactive)
same,growth,RXF 393 renal; 100 µM,52.1% (inactive)
same,growth,SF-268 CNS; 10 µM,71.6% (inactive)
same,growth,SF-268 CNS; 100 µM,26% (inactive)
same,growth,SF-295 CNS; 10 µM,76.6% (inactive)
same,growth,SF-295 CNS; 100 µM,31.2% (inactive)
same,growth,SF-539 CNS; 10 µM,85.4% (inactive)
same,growth,SF-539 CNS; 100 µM,23.5% (inactive)
same,growth,UACC-257 melanoma; 10 µM,85.3% (inactive)
same,growth,UACC-257 melanoma; 100 µM,51.5% (inactive)
same,growth,M14 melanoma; 10 µM,85.5% (inactive)
same,growth,M14 melanoma; 100 µM,7.02% (active)
CCN(CC)CCOc1ccc2c(c1)C(=O)c1cc(OCCN(CC)CC)ccc1-2,growth,NCI-H23 lung; 10 µM unless noted,79.5% (inactive) and 71.2% (inactive)
same,growth,NCI-H226 lung; 10 µM unless noted,99.7% (inactive) and 73% (inactive)
same,growth,NCI-H322M lung; 10 µM unless noted,85.8% (inactive) and 60.6% (inactive)
same,growth,HOP-62 NSCLC; 10 µM unless noted,58.3% (inactive) and 38.2% (inactive)
same,growth,NCI-H460 lung; 10 µM unless noted,46.2% (inactive) and 12.9% (inactive)
same,growth,HOP-92 NSCLC; 10 µM unless noted,20% (inactive)
same,growth,NCI-H522 lung; 10 µM unless noted,99.6% (inactive) and 69.6% (inactive)
same,growth,A549/ATCC NSCLC; 10 µM unless noted,55.8% (inactive) and 50.6% (inactive)
same,growth,786-0 renal; 10 µM unless noted,63.3% (inactive) and -30.9% (active)
same,growth,COLO 205 colon; 10 µM unless noted,11.3% (inactive) and -4.52% (active)
same,growth,DU-145 prostate; 10 µM unless noted,74.6% (inactive) and 64.7% (inactive)
same,growth,K-562 leukemia; 10 µM unless noted,41.7% (inactive) and -9.47% (active)
same,growth,MALME-3M melanoma; 10 µM unless noted,98.2% (inactive) and 80.2% (inactive)
same,growth,MDA-MB-231 breast; 10 µM unless noted,65.5% (inactive) and 78.5% (inactive)
same,growth,RXF 393 renal; 10 µM unless noted,71.4% (inactive)
same,growth,SF-268 CNS; 10 µM unless noted,75.1% (inactive) and 54.8% (inactive)
same,growth,SF-295 CNS; 10 µM unless noted,82.6% (inactive) and 71.5% (inactive)
same,growth,SF-539 CNS; 10 µM unless noted,50% (inactive) and 38.4% (inactive)
same,growth,UACC-257 melanoma; 10 µM unless noted,89.9% (inactive) and 88.6% (inactive)
same,growth,M14 melanoma; 10 µM unless noted,91.7% (inactive) and 83.4% (inactive)

# — PubChem BioAssay (NCI)
